Data on seven compounds can be found in PubChem BioAssay (Tox21).

A number with no mark means an inactive call. Records with an inconclusive call do not appear. Activity calls are given as the source filed them. Unless noted, calls follow the shape of the dose curve; as a rule, active = well fitted curve in the direction sought with a large enough effect in the repeat runs; inconclusive = weak or mixed curves; inactive = no such curve, though single readings can be large; an effect the other way counts as inactive or inconclusive.

Test [1] can be described thus: qHTS assay to identify small molecule antagonists of the estrogen related receptor (ERR) signaling pathway from Tox21 library - cell viability counter screen (AID 1224834). Also: nearly all actives have a fitted effect of over 30% in size. Also: potency is read from the fitted curve at half-maximal effect. The procedure, abridged: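 Viability readout (CellTiter-Fluor fluorescence, 30 min at 37 C) multiplexed with the ERR assay; cells treated 17.5 h at 37 C with compounds delivered in DMSO.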
(In general: qHTS replaces the single test concentration by a dilution series.)

Test [2] addresses Luciferin 4-monooxygenase (Photinus pyralis) (UniProt P08659). As to the kind of experiment: qHTS assay to identify small molecule inhibitors of firefly luciferase (AID 1224835). Also: nearly all actives have a fitted effect of over 25% in size. Also: potency is read from the fitted curve at half-maximal effect. Put shortly:
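Quantitative HTS format; KM concentrations of both substrates. Purified P. pyralis FLuc activity quantified from luminescence images.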

Test [3] in a line: qHTS assay to identify small molecule agonists of the constitutive androstane receptor (CAR) signaling pathway - cell viability counter screen (AID 1224836). Also: nearly all actives have a fitted effect of over 45% in size. Also: potency is read from the fitted curve at half-maximal effect. Put shortly: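 Multiplexed viability check: HepG2-CYP2B6-hCAR cells, 15-point compound dosing, 0.75 uM PK11195 final, 23 h at 37 C, CellTiter-Fluor fluorescence.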
Test [4] in a line: qHTS assay to identify small molecule antagonists of the constitutive androstane receptor (CAR) signaling pathway - cell viability counter screen (AID 1224837). Also: nearly all actives have a fitted effect of over 45% in size. Also: potency is read from the fitted curve at half-maximal effect. Put shortly:
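Fluorescence from CellTiter-Fluor served as the viability signal. Human hepatoma HepG2 cells stably bearing hCAR and CYP2B6-2.2kb received compound plus CITCO (50 nM final) for 23 hr.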

The target in test [5] is Nuclear receptor subfamily 1 group I member 3 (Homo sapiens) (UniProt Q14994). As to the kind of experiment: qHTS assay to identify small molecule antagonists of the constitutive androstane receptor (CAR) signaling pathway (AID 1224838).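 Also: HepG2 cells stably expressing hCAR with CYP2B6 luciferase reporter stimulated by CITCO; nearly all actives have a fitted effect of over 40% in size.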 Also: potency is read from the fitted curve at half-maximal effect. Put shortly:
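Quantitative HTS in double-stable HepG2-CYP2B6-hCAR cells. After 4 h plating, cells get compound (15 concentrations) and CITCO at 50 nM final, incubate 24 h at 37 C, then ONE-Glo luminescence is read.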

Test [6] has the same target. As to the kind of experiment: qHTS assay to identify small molecule agonists of the constitutive androstane receptor (CAR) signaling pathway (AID 1224839). Also: nearly all actives have a fitted effect of over 15% in size. Also: potency is read from the fitted curve at half-maximal effect.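 As to activation: HepG2 cells stably carrying human CAR and a CYP2B6 luciferase reporter.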 Put shortly:
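Using human hepatoma HepG2 cells engineered with hCAR and a CYP2B6-2.2kb reporter, 15-concentration compound series were incubated 24 h alongside PK11195 at 0.75 uM final, with luminescence quantified afterwards.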

Test [7] can be described thus: qHTS assay to identify small molecule antagonists of the estrogen related receptor signaling pathway with the pleiotropic PPARgamma coactivator (PGC) from Tox21 10K library - cell viability counter screen (AID 1224840; active = well fitted cell-killing curve with a large enough effect in the repeat runs, not every such curve was filed as active; also: nearly all actives have a fitted effect of over 40% in size). The procedure, abridged:
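Compounds in DMSO, alongside positive and negative controls, were pinned onto PGC/ERR cells (2,000 per well). Exposure lasted 17.5 hours at 37 C, followed by a 30-minute CellTiter-Fluor incubation and fluorescence reading.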

A short description of test [8]: qHTS assay to identify small molecule agonists of H2AX - cell viability counter screen (AID 1224847; calls by dose curve; also: top concentration of the series differs between compounds; nearly all actives have a fitted effect of over 30% in size). Put shortly:
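After overnight plating of 1000 CHO-K1 cells per well, a 15-concentration compound series was applied for 3 hr at 37C. Luminescence from CellTiter-Glo, read following 30 min at room temperature, reflected cell viability.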

Test [9] in a line: qHTS RealTime-Glo MT Cell Viability Assay in HepG2 cells - 24 hour (AID 1224867). Also: nearly all actives have a fitted effect of over 50% in size. Put shortly: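 HepG2 cells (600/well) were dispensed with RealTime-Glo reagents, incubated 5 h at 37 °C, then treated with compounds in DMSO for up to 40 h. Nonlytic NanoLuc luminescence reflecting viable cells was read at each stated time point.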
Test [10] can be described thus: qHTS RealTime-Glo MT Cell Viability Assay in HEK293 cells - 32 hour (AID 1224868). Also: nearly all actives have a fitted effect of over 50% in size. Also: potency is read from the fitted curve at half-maximal effect. As to activity change, negative = cytotoxic: top concentration of the series differs between compounds. The procedure, abridged: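 HEK293 cells seeded with NanoLuc/prosubstrate reagent, rested 5 h at 37 C, then dosed and kept at 37 C up to 40 h. Nonlytic real-time luminescence from viable cells read at 0, 8, 16, 24, 32 and 40 h.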
A short description of test [11]: A CellTox Green Cytotoxicity Assay to monitor cytotoxicity in HEK293 cells - 0 hour (AID 1224869). Also: nearly all actives have a fitted effect of over 50% in size. Put shortly:
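Each value comes from one timepoint of a single continuous run in which HEK293 cells with CellTox Green were exposed to compound for up to 40 h at 37 C, dye fluorescence rising with cell death.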

The nature of test [12]: qHTS RealTime-Glo MT Cell Viability Assay in HepG2 cells - 40 hour (AID 1224870). Also: nearly all actives have a fitted effect of over 50% in size. Also: potency is read from the fitted curve at half-maximal effect. Put shortly:
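HepG2 cells mixed with RealTime-Glo MT reagents (NanoLuc plus cell-permeant prosubstrate) were seeded at 600 cells/well, incubated 5 h at 37 C/5% CO2, then pinned with compounds in DMSO; nonlytic luminescence tracked viability during 40 h treatment.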

Test [13] deals with Thyrotropin receptor (Homo sapiens) (UniProt P16473). As to the kind of experiment: qHTS assay to identify small molecule agonists of the thyroid stimulating hormone receptor (TSHR) signaling pathway (AID 1224843; calls by dose curve; also: nearly all actives have a fitted effect of over 45% in size). The procedure, abridged:
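TSHR-expressing HEK293 cells (800 per well) were exposed to compounds for 30 min at room temperature. cAMP was then detected by HTRF competition with cAMP-d2 and anti-cAMP cryptate, read after 1 h at room temperature. Fifteen concentrations, triplicate.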

Test [14] is described as follows: qHTS assay to identify small molecule agonists of the hypoxia (HIF-1) signaling pathway - cell viability counter screen (AID 1224844; calls by dose curve; also: nearly all actives have a fitted effect of over 50% in size; also: potency is read from the fitted curve at half-maximal effect). Put shortly:
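Luminescent ATP content (CellTiter-Glo, 30 min, room temperature) served as the viability measure in HRE-bla ME-180 cells exposed to compounds for 17 hrs in low-serum medium (0.5% dialyzed FBS).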

The nature of test [15]: qHTS assay to identify small molecule agonists of H2AX (AID 1224845; active = well fitted activation curve with a large enough effect in the signal ratio in the repeat runs, not every such curve was filed as active; the % refers to the signal ratio). Put shortly:
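Wild-type CHO-K1 cells plated overnight, then exposed 3 hr at 37C to compounds at 15 concentrations (0.76% DMSO). Lysed, then HTRF anti-pH2AX(S139)-cryptate/anti-H2AX-d2 detection after 24 hr at room temperature; emissions 665 and 620 nm.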

Test [16] can be described thus: qHTS assay to identify small molecule agonists of the hypoxia (HIF-1) signaling pathway (AID 1224846; active = well fitted activation curve with a large enough effect in the signal ratio in the repeat runs, not every such curve was filed as active; the % refers to the signal ratio). Put shortly: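 Measured by blue/green FRET after loading CCF4-AM: beta-lactamase expressed from a hypoxia response element in ME-180 cells. Test agents were delivered in DMSO and left 17 hrs; cells had been plated 5 hrs earlier in low-serum (0.5% dialyzed FBS) medium.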

Test [17] is described as follows: qHTS assay to identify small molecule antagonists of the estrogen related receptor signaling pathway with the pleiotropic PPARgamma coactivator (PGC) from Tox21 10K library (AID 1224841; call rule not given here; also: potency is read from the fitted curve at half-maximal effect). The procedure, abridged:
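Compound exposure ran 18 hours at 37 C in PGC/ERR cells (2,000/well) that had first rested 6 hours in a 37 C/5% CO2 incubator. Luciferase activity was then detected with One-Glo after a 30-minute room-temperature step.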

A short description of test [18]: qHTS assay to identify small molecule agonists of the estrogen related receptor signaling pathway with the pleiotropic PPARgamma coactivator (PGC) from Tox21 10K library (AID 1224842). Also: nearly all actives have a fitted effect of over 15% in size. The procedure, abridged: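 PGC/ERR reporter cells (NTP line) were seeded 2,000 per well, rested 6 h at 37 C/5% CO2, then pin-dosed with compounds in DMSO for 18 h at 37 C; luciferase read by One-Glo luminescence after 30 min at room temperature.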

Test [19] in a line: qHTS assay to identify small molecule antagonists of the estrogen related receptor (ERR) signaling pathway from Tox21 library (AID 1224848). Also: nearly all actives have a fitted effect of over 50% in size. Also: potency is read from the fitted curve at half-maximal effect. The procedure, abridged:
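Cells: ERR line, 2,000/well; 6 h preincubation 37 C/5% CO2. Cpd in DMSO via pin tool; 18 h, 37 C. ONE-Glo, 30 min RT, luminescence.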

The nature of test [20]: qHTS assay to identify small molecule agonists of the estrogen related receptor (ERR) signaling pathway from Tox21 library (AID 1224849; calls by dose curve; also: nearly all actives have a fitted effect of over 15% in size). To be noted: ERR reporter cell line, ONE-Glo luciferase, 18 h; at 92.4 µM (top of the series) unless noted. The procedure, abridged:
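We plated ERR reporter cells, waited 6 h, added compounds in DMSO by pin tool and incubated them 18 h at 37 C. ONE-Glo was then added and luminescence read after 30 min.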
% is scaled to controls: 0 for no effect and ±100 for the full control effect.

Chain of Luciferin 4-monooxygenase (Photinus pyralis) (P08659 whole entry, looked up): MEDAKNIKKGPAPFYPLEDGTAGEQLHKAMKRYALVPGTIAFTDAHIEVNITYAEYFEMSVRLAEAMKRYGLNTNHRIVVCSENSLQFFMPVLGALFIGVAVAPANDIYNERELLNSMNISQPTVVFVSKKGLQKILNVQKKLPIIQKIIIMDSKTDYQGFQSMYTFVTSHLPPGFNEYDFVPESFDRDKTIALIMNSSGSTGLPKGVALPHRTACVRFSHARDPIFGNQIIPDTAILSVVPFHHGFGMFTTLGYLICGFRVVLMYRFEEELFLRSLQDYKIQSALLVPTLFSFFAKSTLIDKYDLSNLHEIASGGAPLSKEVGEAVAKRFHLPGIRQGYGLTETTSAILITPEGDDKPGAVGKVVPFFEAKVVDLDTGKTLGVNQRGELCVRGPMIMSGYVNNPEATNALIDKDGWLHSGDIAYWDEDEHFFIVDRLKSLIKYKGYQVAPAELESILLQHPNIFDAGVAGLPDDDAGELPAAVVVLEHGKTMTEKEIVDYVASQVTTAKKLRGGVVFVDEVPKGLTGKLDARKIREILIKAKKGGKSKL
Chain of Thyrotropin receptor (Homo sapiens) (P16473 whole entry, looked up): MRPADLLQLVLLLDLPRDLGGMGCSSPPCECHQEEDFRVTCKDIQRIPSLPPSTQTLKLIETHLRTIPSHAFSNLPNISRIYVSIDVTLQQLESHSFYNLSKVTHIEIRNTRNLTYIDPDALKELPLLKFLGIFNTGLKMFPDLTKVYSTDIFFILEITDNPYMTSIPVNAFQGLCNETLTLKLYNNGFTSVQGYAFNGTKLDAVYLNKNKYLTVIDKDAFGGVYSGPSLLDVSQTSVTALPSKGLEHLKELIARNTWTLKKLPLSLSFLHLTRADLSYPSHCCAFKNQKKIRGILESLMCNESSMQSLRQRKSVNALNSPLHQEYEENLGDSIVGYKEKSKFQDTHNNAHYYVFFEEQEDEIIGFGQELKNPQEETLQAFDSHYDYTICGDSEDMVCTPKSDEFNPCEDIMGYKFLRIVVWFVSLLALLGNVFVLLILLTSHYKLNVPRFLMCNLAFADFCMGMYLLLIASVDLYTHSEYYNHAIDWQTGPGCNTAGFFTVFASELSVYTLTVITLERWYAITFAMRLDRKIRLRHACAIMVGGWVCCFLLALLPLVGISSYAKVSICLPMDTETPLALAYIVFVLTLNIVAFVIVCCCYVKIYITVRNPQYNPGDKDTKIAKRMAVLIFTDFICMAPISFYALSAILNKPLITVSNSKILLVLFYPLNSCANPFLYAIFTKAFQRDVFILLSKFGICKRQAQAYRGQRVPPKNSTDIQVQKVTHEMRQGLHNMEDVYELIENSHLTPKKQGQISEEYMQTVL
Chain of Nuclear receptor subfamily 1 group I member 3 (Homo sapiens) (Q14994 whole entry, looked up): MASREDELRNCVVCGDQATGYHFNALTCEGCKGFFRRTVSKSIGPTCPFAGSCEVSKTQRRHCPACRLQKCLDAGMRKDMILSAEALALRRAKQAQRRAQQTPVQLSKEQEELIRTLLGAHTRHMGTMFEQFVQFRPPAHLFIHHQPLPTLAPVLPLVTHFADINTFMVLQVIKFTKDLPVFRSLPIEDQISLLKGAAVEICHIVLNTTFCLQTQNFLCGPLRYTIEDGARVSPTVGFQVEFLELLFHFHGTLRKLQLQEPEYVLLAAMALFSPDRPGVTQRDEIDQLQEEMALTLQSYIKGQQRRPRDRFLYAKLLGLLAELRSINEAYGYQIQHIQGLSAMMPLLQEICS

In the case of `O=C(O)c1ccc2c(c1)nc(C(=O)NC1CCN(C3CC3)CC1)n2Cc1cc(-c2ccc(Cl)s2)on1`, the values for the viability change, negative = cytotoxic in [1], in test [3] and in [7] were -4.05% [at 19 µM], 0.0204% [at 19 µM] and -11.5% [at 19 µM], respectively. For the same compound, the activity change, negative = inhibition in test [2] is -1.8% [at 23.6 µM]. In addition, the activity change, negative = cytotoxicity in test [4] is 10.8% [at 19 µM]; in test [8], -8.48% [at 31.6 µM]; in test [9], -0.892% [at 15.8 µM]. Besides, in test [5], the activity, negative = inhibition is 19.9% [at 19 µM]. Besides, the activation in test [6] was -1.53% [at 19 µM]. Moreover, the activity change, negative = cytotoxic in [10] is -0.224% [at 15.8 µM]; in test [12], -1.55% [at 15.8 µM]. Also, the cytotoxicity in [11] is -5.57% [at 15.8 µM].
Take `CC(C)Cc1nccs1`: the Potency entry in test [1], in test [2], in test [3], in [4], in [6] and in test [7] was “inactive” throughout. The Potency result in test [13], in test [14], in test [15], in test [8], in test [10] and in test [11] was “inactive” throughout. Moreover, the Potency entry in test [12] is “inactive”. The call in [16] and in test [9] was inactive.
For `C=C(C)C(=O)OCCCCCCCCCCOC(=O)C(=C)C`, the Potency entry in test [1], in test [2], in test [3], in test [4], in test [6] and in test [7] was “inactive” in each case. The Potency result in test [17], in test [18], in test [14], in test [15], in test [8] and in test [19] was “inactive” in each case. The Potency result in test [10] and in test [12] was “inactive” each time. Moreover, the compound was classed as inactive in [16] and in test [9]. In addition, the activity change, positive = activation in test [20] is 1.48%.
As for `Clc1ccccc1-c1nc(-c2ccncc2)no1`, the Potency result in test [1], in [3], in [4], in test [7], in [13] and in test [14] was “inactive” in each case. Further, the Potency entry in [15] and in test [11] was “inactive” in each case. The Potency in test [2] was 2750 nM (active); in [6], 10600 nM (active). In test [9], the outcome was inactive.
In the case of `O=P(c1ccccc1)(c1ccccc1)c1ccccc1`, the Potency result in test [1], in [2], in test [3], in test [4], in [5] and in test [7] was “inactive” each time. Also, the Potency result in test [13], in test [14], in [15], in [8], in test [10] and in test [11] was “inactive” throughout. Also, in [12], the Potency entry was “inactive”. Besides, the compound was classed as inactive in test [16] and in test [9].
Turning to `CC(C)C[C@H](NC(=O)[C@H](Cc1ccccc1)NC(=O)c1cnccn1)B(O)O`, the Potency is 84.1 nM (active) in test [1]; 298 nM (active) in test [3]; 266 nM (active) in test [4]; 37.6 nM (active) in [5]; 18.8 nM (active) in test [17]; 21.3 nM (active) in test [14]. Moreover, the Potency was 23.7 nM (active) in [19], 37.9 nM (active) in [10] and 21.3 nM (active) in test [12]. Also, the Potency result in test [2], in [6], in test [18], in test [13] and in test [11] was “inactive” each time. In addition, the activity change, positive = activation in test [20] is -63.1% [at 42.5 µM].
For `CS(C)=O`, the Potency entry in [1], in test [2], in test [3], in test [4], in test [7] and in test [14] was “inactive” each time. Further, the Potency result in [15], in test [8] and in [11] was “inactive” each time. For the same compound, the call in [16] and in test [9] was inactive.
